Screen size: about 5,500 compounds; about 2,000 (36%) were called active. Another 18% or so got no clear call; they are omitted. Rule as the data show it: active = normalized growth mostly below about 0.91 (no sharp cut-off); inconclusive = no clear call, values can overlap the other calls; inactive = mostly above about 0.92. This is one part of the list.
Experiment: chemical genetic growth profiling, strain panel (AID 1159580);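 also: tested at 20 µM; growth read once vehicle control cultures reached saturation at 30 °C; 1 = growth at the plate median or of vehicle wells; lower values mean less growth of the strain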
Settings: S. cerevisiae deletion strains, growth OD

Measured: normalized growth

CC(=O)OCCCCN1C(=O)c2ccccc2C1=O
inactive: locus YAL013W, strain DEP1, active compounds read low 0.995 | locus YBR229C, strain ROT2, active compounds read low 1 | locus YCL061C, strain MRC1, active compounds read low 0.986 | locus YDL101C, strain DUN1, active compounds read low 1.04 | locus YDL134C, strain PPH21, active compounds read low 1 | locus YDR150W, strain NUM1, active compounds read low 0.988 | locus YEL061C, strain CIN8, active compounds read low 0.995 | locus YGR078C, strain PAC10, active compounds read low 1.01 | locus YHR030C, strain SLT2, active compounds read low 0.943 | locus YHR087W, strain rtc3, active compounds read low 1.01 | locus YJL187C, strain SWE1, active compounds read low 1 | locus YJR043C, strain POL32, active compounds read low 0.997 | locus YJR075W, strain HOC1, active compounds read low 0.977 | locus YKL190W, strain CNB1, active compounds read low 0.999 | locus YLR039C, strain RIC1, active compounds read low 1.02 | locus YLR058C, strain SHM2 (second series), active compounds read low 0.994 | locus YLR085C, strain ARP6, active compounds read low 0.967 | locus YLR262C, strain YPT6, active compounds read low 1.02 | locus YML094W, strain GIM5, active compounds read low 1.05 | locus YMR219W, strain ESC1, active compounds read low 1 | locus YMR263W, strain SAP30, active compounds read low 0.996 | locus YNL153C, strain GIM3, active compounds read low 1.02 | locus YNL298W, strain CLA4 (second series), active compounds read low 0.983 | locus YNL322C, strain KRE1, active compounds read low 1 | locus YNR030W, strain Alg12, active compounds read low 0.995 | locus YOL006C, strain TOP1, active compounds read low 0.993 | locus YPL055C, strain LGE1, active compounds read low 1 | locus YPL241C, strain CIN2, active compounds read low 1.05 | locus YPR135W, strain CTF4, active compounds read low 0.975
